How the values were obtained:
[1] = biological target: T1, Inhibitor of nuclear factor kappa-B kinase subunit epsilon (Homo sapiens) (UniProt Q14164); conditions: at 1 µM;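 also: reported values are averaged percent inhibition figures against human IKKε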
T1 sequence (whole entry): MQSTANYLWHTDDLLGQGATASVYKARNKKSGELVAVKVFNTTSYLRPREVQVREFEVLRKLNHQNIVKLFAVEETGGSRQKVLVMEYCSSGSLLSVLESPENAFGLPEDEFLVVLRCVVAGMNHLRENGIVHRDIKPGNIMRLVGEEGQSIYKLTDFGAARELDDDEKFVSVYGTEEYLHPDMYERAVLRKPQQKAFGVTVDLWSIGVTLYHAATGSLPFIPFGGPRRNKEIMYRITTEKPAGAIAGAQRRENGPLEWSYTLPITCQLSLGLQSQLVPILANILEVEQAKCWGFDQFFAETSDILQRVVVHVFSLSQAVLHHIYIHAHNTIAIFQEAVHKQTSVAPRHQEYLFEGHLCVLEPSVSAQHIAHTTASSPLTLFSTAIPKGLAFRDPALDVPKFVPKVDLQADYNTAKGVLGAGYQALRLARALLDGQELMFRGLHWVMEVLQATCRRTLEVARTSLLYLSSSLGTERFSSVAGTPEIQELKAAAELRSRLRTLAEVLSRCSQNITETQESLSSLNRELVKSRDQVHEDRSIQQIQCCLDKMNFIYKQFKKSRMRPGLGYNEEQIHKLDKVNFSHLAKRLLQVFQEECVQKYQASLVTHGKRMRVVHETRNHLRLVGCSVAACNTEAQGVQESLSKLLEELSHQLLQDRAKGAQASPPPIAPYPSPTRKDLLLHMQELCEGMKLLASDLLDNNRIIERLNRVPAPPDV

[2] = biological target: T2, Serine/threonine-protein kinase Nek1 (Homo sapiens) (UniProt Q96PY6); conditions: at 0.1 µM
T2 sequence (whole entry): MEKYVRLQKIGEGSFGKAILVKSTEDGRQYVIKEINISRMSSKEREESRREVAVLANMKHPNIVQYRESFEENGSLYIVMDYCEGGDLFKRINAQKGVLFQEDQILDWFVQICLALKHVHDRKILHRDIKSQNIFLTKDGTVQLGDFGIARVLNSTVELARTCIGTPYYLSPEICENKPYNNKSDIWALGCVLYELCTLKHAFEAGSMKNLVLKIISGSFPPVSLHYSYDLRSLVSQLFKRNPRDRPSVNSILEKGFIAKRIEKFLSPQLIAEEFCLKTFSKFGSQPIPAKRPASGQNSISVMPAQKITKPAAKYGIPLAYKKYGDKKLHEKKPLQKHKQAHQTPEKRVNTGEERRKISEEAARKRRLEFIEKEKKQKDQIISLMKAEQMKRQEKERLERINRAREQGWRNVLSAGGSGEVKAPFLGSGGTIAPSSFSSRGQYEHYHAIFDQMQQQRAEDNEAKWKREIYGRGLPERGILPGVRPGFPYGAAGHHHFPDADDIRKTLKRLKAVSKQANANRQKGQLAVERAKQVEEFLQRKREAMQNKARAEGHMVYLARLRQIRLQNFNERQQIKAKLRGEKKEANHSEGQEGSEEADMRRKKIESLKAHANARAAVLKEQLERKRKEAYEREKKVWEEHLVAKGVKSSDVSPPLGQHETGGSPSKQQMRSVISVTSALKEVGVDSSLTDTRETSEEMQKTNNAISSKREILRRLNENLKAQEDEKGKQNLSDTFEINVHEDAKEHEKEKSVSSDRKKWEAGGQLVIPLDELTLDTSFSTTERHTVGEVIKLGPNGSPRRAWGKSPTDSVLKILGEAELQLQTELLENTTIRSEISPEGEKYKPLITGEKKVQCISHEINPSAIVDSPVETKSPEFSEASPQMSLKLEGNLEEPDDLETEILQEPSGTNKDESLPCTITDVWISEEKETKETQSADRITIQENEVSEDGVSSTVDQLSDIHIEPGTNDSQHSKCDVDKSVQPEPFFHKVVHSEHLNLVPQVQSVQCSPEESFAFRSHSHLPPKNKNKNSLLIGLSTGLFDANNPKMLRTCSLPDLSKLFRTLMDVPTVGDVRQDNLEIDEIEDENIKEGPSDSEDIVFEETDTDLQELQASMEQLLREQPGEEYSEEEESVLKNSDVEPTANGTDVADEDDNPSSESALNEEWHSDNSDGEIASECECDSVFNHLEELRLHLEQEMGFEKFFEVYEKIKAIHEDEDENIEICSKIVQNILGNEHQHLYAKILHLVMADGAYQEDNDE

[3] = biological target: T2, Serine/threonine-protein kinase Nek1 (Homo sapiens); conditions: at 1 µM
[4] = biological target: T3, Serine/threonine-protein kinase Nek2 (Homo sapiens) (UniProt P51955); conditions: at 0.1 µM
T3 sequence (whole entry): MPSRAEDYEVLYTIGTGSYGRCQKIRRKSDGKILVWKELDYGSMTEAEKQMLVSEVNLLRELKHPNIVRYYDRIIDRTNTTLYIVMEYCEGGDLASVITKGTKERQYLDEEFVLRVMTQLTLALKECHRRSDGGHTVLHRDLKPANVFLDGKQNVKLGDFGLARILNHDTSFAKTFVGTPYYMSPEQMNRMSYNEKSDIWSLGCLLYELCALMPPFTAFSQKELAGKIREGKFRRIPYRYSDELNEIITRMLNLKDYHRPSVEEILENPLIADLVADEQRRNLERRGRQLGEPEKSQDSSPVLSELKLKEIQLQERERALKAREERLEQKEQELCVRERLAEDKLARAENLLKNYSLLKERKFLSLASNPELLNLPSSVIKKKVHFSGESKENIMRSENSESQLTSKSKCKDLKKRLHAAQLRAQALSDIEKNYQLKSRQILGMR

[5] = biological target: T3, Serine/threonine-protein kinase Nek2 (Homo sapiens); conditions: at 1 µM
[6] = biological target: Serine/threonine-protein kinase Nek6 (Homo sapiens) (UniProt Q9HC98); conditions: at 0.1 µM
[7] = biological target: Serine/threonine-protein kinase Nek6 (Homo sapiens) (UniProt Q9HC98); conditions: at 1 µM
[8] = biological target: Serine/threonine-protein kinase Nek7 (Homo sapiens) (UniProt Q8TDX7); conditions: at 0.1 µM
[9] = biological target: Serine/threonine-protein kinase Nek7 (Homo sapiens) (UniProt Q8TDX7); conditions: at 1 µM
[10] = biological target: T4, Serine/threonine-protein kinase Nek9 (Homo sapiens) (UniProt Q8TD19); conditions: at 0.1 µM;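 also: reported value is the mean percent inhibition of NEK9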
T4 sequence (whole entry): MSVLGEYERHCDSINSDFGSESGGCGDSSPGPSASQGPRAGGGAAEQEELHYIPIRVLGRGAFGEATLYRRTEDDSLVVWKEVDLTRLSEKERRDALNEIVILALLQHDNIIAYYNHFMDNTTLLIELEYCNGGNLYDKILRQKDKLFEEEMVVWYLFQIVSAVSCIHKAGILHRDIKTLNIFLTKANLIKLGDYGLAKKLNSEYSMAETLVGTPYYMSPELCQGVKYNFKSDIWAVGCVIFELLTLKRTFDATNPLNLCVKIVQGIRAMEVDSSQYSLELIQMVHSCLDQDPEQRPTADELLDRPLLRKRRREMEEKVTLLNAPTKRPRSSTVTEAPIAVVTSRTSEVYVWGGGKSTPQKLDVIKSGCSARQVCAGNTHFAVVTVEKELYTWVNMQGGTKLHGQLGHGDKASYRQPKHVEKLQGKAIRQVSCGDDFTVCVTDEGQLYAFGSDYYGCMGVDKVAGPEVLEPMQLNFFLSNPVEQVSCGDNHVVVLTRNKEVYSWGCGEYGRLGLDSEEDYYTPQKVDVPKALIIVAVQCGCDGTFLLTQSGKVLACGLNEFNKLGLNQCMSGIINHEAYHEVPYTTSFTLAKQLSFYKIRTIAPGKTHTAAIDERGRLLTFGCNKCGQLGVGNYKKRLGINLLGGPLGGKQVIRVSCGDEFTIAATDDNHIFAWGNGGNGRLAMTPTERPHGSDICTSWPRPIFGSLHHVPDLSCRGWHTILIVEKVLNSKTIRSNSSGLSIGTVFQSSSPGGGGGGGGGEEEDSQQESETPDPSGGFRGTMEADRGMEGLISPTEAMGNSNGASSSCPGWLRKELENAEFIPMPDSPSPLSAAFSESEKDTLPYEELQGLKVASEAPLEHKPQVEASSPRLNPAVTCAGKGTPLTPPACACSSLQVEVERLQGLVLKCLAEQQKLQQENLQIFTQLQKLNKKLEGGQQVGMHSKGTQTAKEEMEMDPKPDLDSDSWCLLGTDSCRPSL

Sequence of Serine/threonine-protein kinase Nek6 (Homo sapiens) (Q9HC98 whole entry): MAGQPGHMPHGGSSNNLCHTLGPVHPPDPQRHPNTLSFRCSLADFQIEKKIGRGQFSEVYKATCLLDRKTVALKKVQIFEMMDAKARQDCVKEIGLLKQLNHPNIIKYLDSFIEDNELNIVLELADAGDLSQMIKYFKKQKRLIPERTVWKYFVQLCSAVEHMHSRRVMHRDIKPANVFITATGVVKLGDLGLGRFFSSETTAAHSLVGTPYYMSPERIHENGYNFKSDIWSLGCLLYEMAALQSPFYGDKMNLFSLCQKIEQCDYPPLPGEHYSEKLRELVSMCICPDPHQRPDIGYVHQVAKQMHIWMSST
Sequence of Serine/threonine-protein kinase Nek7 (Homo sapiens) (Q8TDX7 whole entry, looked up): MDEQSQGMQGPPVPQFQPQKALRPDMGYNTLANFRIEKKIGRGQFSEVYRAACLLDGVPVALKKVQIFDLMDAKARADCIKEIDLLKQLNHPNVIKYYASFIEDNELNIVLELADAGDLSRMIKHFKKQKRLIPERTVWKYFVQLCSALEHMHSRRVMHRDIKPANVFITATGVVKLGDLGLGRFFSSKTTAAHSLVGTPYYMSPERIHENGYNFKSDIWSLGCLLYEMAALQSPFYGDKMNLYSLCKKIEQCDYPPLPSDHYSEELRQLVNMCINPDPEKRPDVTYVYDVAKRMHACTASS

SMILES	inhibition [1] [%]	inhibition [2] [%]	inhibition [3] [%]	inhibition [4] [%]	inhibition [5] [%]	inhibition [6] [%]	inhibition [7] [%]	inhibition [8] [%]	inhibition [9] [%]	inhibition [10] [%]
CS(=O)(=O)Nc1cccc(-c2ccc3c(NC(=O)C4CC4)n[nH]c3c2)c1	2.59	0.75	1.07	1.36	0.27	1.36	-1.38	2.34	1.08	2.01
NS(=O)(=O)c1cccc(Nc2cc(-c3ccc(F)cc3)n[nH]2)c1	8.08	1.79	3.87	4.43	6.1	2.48	6.59	4.33	4.76	10.6
Nc1nccc(C#Cc2cncnc2Nc2ccc(OCc3cccc(F)c3)c(Cl)c2)n1	6.36	2.09	3.18	4.14	5.98	1.4	-0.89	3.1	3.35	8.89
COC(=O)c1cncc(/C=C/c2c(C)cc(O)cc2C)c1	8.63	1.51	3.23	4.54	3.91	0.94	4.21	2.47	1.56	2.09
CS(=O)(=O)CCNCc1nc(-c2ccc3ncnc(Nc4ccc(OCc5cccc(C(F)(F)F)c5)cc4)c3c2)cs1	2.82	1.67	3.9	2.86	0.5	-0.59	2.66	1.6	5.52	3.06
COc1ccc(-c2nn3ncccc3c2-c2ccnc(Nc3cccc(C(F)(F)F)c3)n2)cc1	4.37	1.37	0.9	4.06	1.46	-1.61	1.08	1.12	2.05	6.48
NC(=O)c1sc(-n2cnc3ccccc32)cc1OCc1ccccc1Br	6.21	1.75	2.24	4.32	3.39	-0.26	2.86	3.33	9.69	8.49
NS(=O)(=O)c1ccc(Nc2cc(-c3cccc(O)c3)n[nH]2)cc1	6.34	3.72	3.43	6.7	7.9	1.66	-3.5	6.05	4.88	4.44
